# Data from PubChem BioAssay (EPA / NIEHS).
# Several values for one entry are separate records, joined by “and”; a condition that tells them apart may be missing. Equal entries are not always repeated. Activity calls are given as the source filed them. Rule for the calls, unless noted: active = hit-call score of the fitted dose curve at least 0.9, where 1 is the maximum; inactive = score below 0.9.
# Key:
# [1] = read-out: Monokine induced gamma interferon (MIG), CXCL9 (gene 4283); assay: BSK_SAg_MIG: BioMAP Diversity Plus: SAg Assay for Monokine induced gamma interferon (MIG) Biomarker Activity (AID 2283092); details: primary human HUVEC with PBMC; actives raise or lower the signal
# Method in brief: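 Values reflect bidirectional fitting of ELISA-measured MIG against DMSO vehicle, taken 24 h after dosing of a co-culture of human umbilical vein endothelial cells and peripheral blood mononuclear cells.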
# [2] = BSK_SAg_PBMCCytotoxicity: PBMC Cytotoxicity Assessment in the BioMAP Diversity Plus: SAg Assay (AID 2283093); details: primary human HUVEC with PBMC;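 note: PBMC viability measured as Alamar Blue reduction fluorescence at 546/580 nm; fitted both ways against DMSO so a hit may be loss or gain of signal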;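 for AC50: PBMC superantigen activated with SEB plus TSST-1 one hour after compound addition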
# Method in brief: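 Alamar Blue reduction (6 h, 546/580 nm) reports PBMC cytotoxicity after 90 h superantigen activation (SEB, TSST-1; 20 ng/mL final each) with 1 h compound pre-treatment. Gain or loss of signal fitted versus DMSO.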
# [3] = read-out: Interleukin-8 (IL8), CXCL8 (gene 3576); assay: BSK_SAg_IL8: BioMAP Diversity Plus: SAg Assay for Interleukin-8 (IL8) Biomarker Activity (AID 2283094); details: primary human HUVEC with PBMC; actives raise or lower the signal
# Method in brief: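 Primary human endothelial cells with PBMC, exposed 24 h; IL-8 determined by ELISA, analysed bidirectionally relative to DMSO.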
# [4] = BSK_SAg_SRB: Viability Assessment in the BioMAP Diversity Plus: SAg Assay (AID 2283096); details: primary human HUVEC with PBMC;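 note: cells read one day after compound addition; hits may be either gain or loss of signal compared with DMSO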
# Method in brief: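 This overt-cytotoxicity endpoint quantifies protein in human endothelial/PBMC co-cultures at 24 h using SRB absorbance (560 nm) after trichloroacetic acid fixation. Values reflect signal change from the DMSO negative control, fitted bidirectionally.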
# [5] = BSK_SAg_Proliferation: Cell Proliferation Assessment in the BioMAP Diversity Plus: SAg Assay (AID 2283095); details: primary human HUVEC with PBMC;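 note: relative cell number as total protein by SRB absorbance in sub-confluent culture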
# Method in brief: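 A human primary co-culture of umbilical vein endothelium and blood mononuclear cells receives compound; relative cell number is quantified at 96 h by SRB staining and 560 nm absorbance, with DMSO-referenced bidirectional curve fitting.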
# [6] = target: human CYP2D6, CYP2D6 (gene 1565) (UniProt P10635); assay: NVS_ADME_hCYP2D6: NovaScreen (NVS) CYP450-related Enzyme Activity (ADME) Assay for human CYP2D6 (AID 2283107; active = hit-call score of the fitted dose curve at least 0.9, where 1 is the maximum)
# Method in brief: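 Cell-free assay using recombinant enzyme expressed in insect cells, with fluorescence-intensity readout of enzyme activity 1 hour after chemical dosing. Loss of signal versus acetonitrile negative control indicates inhibition. Primary screen ran in duplicate at 10 uM; actives were retested in concentration series.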
# Sequence of human CYP2D6, CYP2D6 (gene 1565) (P10635 whole entry, looked up): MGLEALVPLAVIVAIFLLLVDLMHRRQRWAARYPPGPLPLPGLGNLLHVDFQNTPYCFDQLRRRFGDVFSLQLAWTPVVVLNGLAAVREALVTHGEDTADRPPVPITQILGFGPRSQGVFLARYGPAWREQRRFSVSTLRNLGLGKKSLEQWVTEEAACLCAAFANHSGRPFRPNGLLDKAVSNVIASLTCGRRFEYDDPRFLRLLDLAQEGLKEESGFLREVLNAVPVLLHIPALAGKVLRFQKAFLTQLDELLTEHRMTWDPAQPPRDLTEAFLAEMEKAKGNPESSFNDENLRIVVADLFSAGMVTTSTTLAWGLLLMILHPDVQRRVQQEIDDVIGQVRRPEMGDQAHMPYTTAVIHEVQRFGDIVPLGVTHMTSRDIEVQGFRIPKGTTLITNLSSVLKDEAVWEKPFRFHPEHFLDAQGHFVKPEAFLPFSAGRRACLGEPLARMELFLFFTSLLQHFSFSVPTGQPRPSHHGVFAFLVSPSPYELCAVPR
smiles,measurement,setting,value
Cc1ccc(Nc2ccc(O)c3c2C(=O)c2ccccc2C3=O)cc1,outcome,[1],inactive
same,outcome,[2],inactive
same,outcome,[3],inactive
same,outcome,[4],inactive
O=C(O)c1cn(C2CC2)c2cc(N3CCNCC3)c(F)cc2c1=O,outcome,[1],inactive
same,outcome,[2],inactive
same,outcome,[3],inactive
same,outcome,[5],inactive
same,outcome,[4],inactive
Nc1cc([N+](=O)[O-])ccc1O,outcome,[1],inactive
same,outcome,[2],inactive
same,outcome,[3],inactive
same,outcome,[5],inactive
same,outcome,[4],inactive
O=C(O)C[C@H](O)C[C@H](O)/C=C/c1c(C2CC2)nc2ccccc2c1-c1ccc(F)cc1,outcome,[1],inactive
same,outcome,[2],inactive
same,AC50,[3],0.0041 µM (active)
same,AC50,[4],0.104 µM (active)
CCCCCCCCCCCCCCCCCC(=O)OCC(CC)CCCC (stereo not given),outcome,[1],inactive
same,outcome,[2],inactive
same,outcome,[3],inactive
same,outcome,[4],inactive
C[C@H]1C[C@@H]2[C@H]([C@@H](O)C[C@@]3(C)[C@H]2CC[C@]3(O)C(=O)CO)[C@@]2(C)C=CC(=O)C=C12,outcome,[1],inactive
same,outcome,[2],inactive
same,AC50,[3],4.3 µM (active) and 1.37 µM (active)
same,outcome,[4],inactive
C=C[Si](OCC)(OCC)OCC,outcome,[1],inactive
same,outcome,[2],inactive
same,outcome,[3],inactive
same,outcome,[5],inactive
same,outcome,[4],inactive
CC[Si](OC(C)=O)(OC(C)=O)OC(C)=O,outcome,[1],inactive
same,outcome,[2],inactive
same,outcome,[3],inactive
same,outcome,[5],inactive
same,outcome,[4],inactive
CNC[C@H](O)c1cccc(O)c1,outcome,[1],inactive
same,outcome,[2],inactive
same,outcome,[3],inactive
same,outcome,[5],inactive
same,outcome,[4],inactive
O=C1CCCCCCCCCCCCCCO1,outcome,[1],inactive
same,AC50,[2],11.7 µM (active)
same,outcome,[3],inactive
same,AC50,[5],10.3 µM (active)
same,outcome,[4],inactive
NCCNCCN,outcome,[1],inactive
same,outcome,[2],inactive
same,outcome,[3],inactive
same,outcome,[5],inactive
same,outcome,[4],inactive
CC1CCC(C(C)CS)CC1S (stereo not given),AC50,[1],34.6 µM (active)
same,outcome,[2],inactive
same,AC50,[3],20 µM (active)
same,AC50,[4],30.7 µM (active)
Cc1ccc(O)c(C(C)(C)C)c1,AC50,[1],38.1 µM (active)
same,AC50,[2],35.8 µM (active)
same,AC50,[3],32.8 µM (active)
same,AC50,[5],32 µM (active)
same,AC50,[4],31.9 µM (active)
O=C(O)c1cn(-c2ccc(F)cc2)c2cc(N3CCNCC3)c(F)cc2c1=O,outcome,[1],inactive
same,outcome,[2],inactive
same,outcome,[3],inactive
same,outcome,[5],inactive
same,outcome,[4],inactive
CC(C)c1ccc(C(C)C)cc1,outcome,[1],inactive
same,outcome,[2],inactive
same,outcome,[3],inactive
same,outcome,[4],inactive
Nc1ccc(F)c([N+](=O)[O-])c1,outcome,[6],inactive
